# Screening data (PubChem BioAssay)
# A selection: hits, their analogues and other compounds. The true share with any hit is near 3.6%.
# LGR2 antag: inhibitors of bursicon-induced LGR2 CRE-luciferase signal, primary screen, cell-based, HEK293, CRE-luciferase reporter, bursicon stimulation. Drosophila bursicon receptor LGR2 (rickets). bursicon-stimulated, 4 h. inhibition, % at 9.99 µM. 380,000 tested, 0.35% active. AID 720647, 2013;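 active = drop in luminescence signal, shown as inhibition above about 50% in the replicate tests, limit read from the data, passing the limit was not always enough; inconclusive = probably only some replicates passing the limit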;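 also: agonist challenge used bursicon conditioned medium at about half maximal strength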
# HSF1 inh: HSF1 inhibitors in luciferase reporter cells, primary screen, cell-based, NIH3T3, luminescence; activity change, negative = inhibition, % at 7.5 µM (by protocol); 300,000 tested, 0.77% active; NIH3T3-HGL HSE-luciferase, MG132-induced, luminescence 8 h; stronger effect = lower value; AID 2098, 2009;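 active = more than half of replicate wells show activity change below -50%, luminescence cut by over half; inconclusive = some wells, but at most half, below -50%; inactive = no replicate well below -50%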;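 also: luciferase reports HSF-1 transcriptional activity via heat shock element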
# TROY NFkB inh: inhibitors of TROY-driven NF-kB signaling, primary screen, Q293 LMP1-TROYcd cells, NF-kB luciferase, uHTS. inhibition, % at 10 µM. 360,000 tested, 0.98% active. Q293 LMP1-TROYcd NF-kB luciferase reporter, 4 h. AID 1347056, 2019;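 active = compounds whose plate-normalised and pattern-corrected inhibition of the luciferase reporter signal at the single screening dose is 50% or more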
# TWEAK Fn14 block: inhibitors of TWEAK-Fn14 signaling, primary screen, luciferase reporter cells, uHTS; TWEAK-stimulated Fn14 reporter cells, luciferase luminescence, 8 h; inhibition, % at 10 µM; 360,000 tested, 2% active; in the data active = inhibition above about 50%
# HSF1 activator: HSF-1 activators, primary screen, NIH3T3-HGL cells, MG132 stress, luminescence, single point; AID 504408, 2011; 300,000 tested, 1.7% active; activation, % at 9 µM; NIH3T3-HGL HSF-1 luciferase reporter, 8 h; 100% = twice DMSO control signal;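 active = mean replicate activation of at least 50% with a set share of replicates each reaching 50%; inconclusive = only one of those two conditions met; inactive = mean below 50% and too few replicates reaching it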
# LMP1 NFkB inh: EBV LMP1-driven NF-kappaB luciferase reporter inhibitors, primary screen, cell-based, luminescence, single point; LMP1-induced NF-kappaB luciferase reporter cells; inhibition, % at 12.5 µM; 350,000 tested, 0.69% active; in the data active = inhibition above about 41%; inconclusive = no clear call, values can overlap the other calls
# Hits are given with their value; i = inactive; ? = inconclusive; nt = no result given; ! = not active in a repeat.
SMILES,LGR2 antag,HSF1 inh,TROY NFkB inh,TWEAK Fn14 block,HSF1 activator,LMP1 NFkB inh
C[C@H](CO)N1C[C@H](C)[C@H](CN(C)C(=O)C2CCCCC2)Oc2ncc(-c3cccnc3)cc2C1=O,i,nt,nt,nt,nt,nt
COc1cccc2cc(S(=O)(=O)c3ccccc3)c(=Nc3ccc4c(c3)OCCO4)oc12,i,i,i,77.6,i,i
Cc1cccc(C(=O)Nc2ncc(CN3CCOCC3)s2)c1,i,i,i,66,i,i
Cc1ccc(OCCC(=O)OCC(=O)c2c(N)n(CC(C)C)c(=O)n(C)c2=O)cc1,i,nt,i,i,nt,72
O=C1/C(=C/c2ccc(Cl)cc2)SC(=S)N1CCC(=O)N1CCCCC1CCO (stereo unspecified),i,i,i,i,i,i
COc1ccc2c3c(n(C)c2c1)[C@@H](CO)N(CC1CCCCC1)CC31CCN(Cc2nccs2)CC1,i,nt,nt,nt,nt,nt
CCN1/C(=C/c2ccc3cc(C)ccc3[n+]2CC)Sc2ccccc21,i,i,64.9,72.1,i,i
O=C(CC(c1ccc(F)cc1)c1ccco1)N1CCCC1 (stereo unspecified),nt,i,i,i,i,i
COc1ccc(-n2cc(C(=O)c3ccccc3O)cn2)cc1,?,-51.5,i,60.9,i,49.9
O=C(CSc1nnc(SCc2ccc(Cl)cc2)s1)N/N=C/c1c(Cl)cccc1Cl,i,i,i,i,60,i
CCOC(=O)c1cc(-c2ccccc2)sc1NC(=O)CC(C)C,nt,i,i,i,i,i
COc1ccc(N)c2c1C(=O)c1ccccc1C2=O,i,i,i,i,54,i
Cc1cccc(-c2cc3c(N=O)c4ccccc4c-3n[nH]2)c1,i,nt,i,53.0,nt,i
CCOc1ccc2nc(SCCNS(=O)(=O)c3ccccc3)sc2c1,i,i,i,54.8,i,i
CCCC(=O)Nc1ccc2c(c1)OC[C@H](C)N(Cc1nccs1)C[C@H](C)[C@@H](OC)CN(C)C2=O,i,nt,nt,nt,nt,nt
CN(C)C(=O)c1cccc(-c2ccc3nncn3c2)c1,i,nt,i,i,nt,nt
O=c1c2ccccc2sc2nc(C3CCCCC3)n(Cc3ccco3)c(=O)c12,nt,i,i,i,86,i
CC(=O)N[C@@H]1CC[C@@H](CCNC(=O)C2CCC2)O[C@@H]1CO,i,nt,nt,nt,nt,nt
CS(=O)(=O)N1Cc2cc(C(=O)NCC3CCCCC3)nc(-c3cccc(-c4cccnc4)c3)c2[C@@H]1CCO,i,nt,nt,nt,nt,nt
O=C(C[C@H]1CC[C@H](NS(=O)(=O)c2ccc(F)cc2)[C@H](CO)O1)NCc1ccccc1F,i,nt,nt,nt,nt,nt
CC1=CC2C(C(O)CC3(C)C2CC(C)C32OCOC23COCO3)C2(C)C/C(=C\O)C(=O)C=C12 (stereo unspecified),80,94,83,109,94,i
O=C1C=C(NCc2ccccc2)CCC1,i,i,i,i,i,i
CCOC(=O)N1CCN(C(=O)CCCn2c(=S)[nH]c3ccccc3c2=O)CC1,nt,i,i,i,i,i
CCCC#Cc1ccc2c(c1)O[C@H](CN(C)C(=O)C1CCCCC1)[C@H](C)CN([C@@H](C)CO)S2(=O)=O,i,nt,nt,nt,nt,nt
CC[C@]12c3[nH]c4cc(CCC(=O)N(C)C)ccc4c3CCN1C(=O)[C@@H](CC(=O)NCC13CC4CC(CC(C4)C1)C3)C[C@@H]2C(=O)N1CCN(C(=O)c2ccco2)CC1,i,nt,i,96,nt,i
SMILES,LGR2 antag,HSF1 inh,TROY NFkB inh,TWEAK Fn14 block,HSF1 activator,LMP1 NFkB inh
CCOC(=O)C1=C(c2ccccc2)NC(SCC(=O)Nc2ccc(C)cc2)=C(C#N)C1c1ccco1 (stereo unspecified),i,i,i,i,i,i
COc1ccc(NC(=O)C/C(C)=N/NC(=O)c2cccs2)c([N+](=O)[O-])c1,i,i,i,i,69.7,i
O=C(N/N=C/c1ccc(-c2ccccc2Cl)o1)c1ccccc1,i,i,i,i,i,i
O=C(O)CCCNS(=O)(=O)c1ccc2ccccc2c1,nt,i,i,i,i,i
C=CCn1c(C)cc(C(=O)CSc2nc(N)cc(N)n2)c1C,i,i,i,i,66,i
CN(C)c1ccc(N=Nc2ccc3ncccc3c2)cc1,62,nt,i,52,nt,i
CCN(CC)C(=N)/C(C#N)=N/Nc1ccc(C)cc1,i,i,i,i,57,i
C[C@@H]1CN([C@H](C)CO)C(=O)Cc2cc(NS(=O)(=O)c3ccccc3)ccc2O[C@H]1CN(C)C(=O)Nc1ccc(F)cc1,i,nt,nt,nt,nt,nt
CC(C)c1ccc(S(=O)(=O)c2cc3cc(Br)ccc3oc2=O)cc1,i,i,i,54,i,i
COc1ccc2nc(NC(=O)Nc3ccccc3)sc2c1,i,i,i,i,i,i
O=C(CSC(=S)N1CCOCC1)Nc1nc(-c2ccccc2)c(-c2ccccc2)o1,nt,-61,i,i,i,i
CCC(C(=O)Nc1ccc2c(c1)OCCO2)n1c(=O)[nH]c2ccccc2c1=O (stereo unspecified),i,i,60,76,i,i
O=C(NCCc1cccc(Cl)c1)c1ccc(OC2CCN(Cc3ccccn3)CC2)cc1,i,i,73,82,i,nt
Cc1ccc(OCC(=O)NNC(=O)C2CCN(c3ncnc4sc(C)c(C)c34)CC2)cc1,i,i,i,i,i,i
Oc1ccccc1-c1n[nH]c(-c2ccccc2O)n1,i,nt,i,77,nt,i
CCCN(CCC)c1nc(-c2ccccn2)nc2ccccc12,i,i,i,i,i,i
O=C(COc1ccc(Cc2ccccc2)cc1)c1ccc(F)cc1,i,i,i,i,i,i
Cc1sc2ncnc(N3CCC(C(=O)NNC(=O)COc4ccc(Br)cc4)CC3)c2c1C,i,i,74,88,i,i
COc1ccccc1NC(=O)CN1C(=O)COc2ccc(S(=O)(=O)N3CCC(C)CC3)cc21,i,i,i,i,i,i
c1ccc(C2=NCCCO2)cc1,i,nt,i,i,nt,i
Cc1cccc(C)c1Nc1nc2ccccc2o1,nt,i,i,i,i,64.3
C[C@@H]1CCCCO[C@@H](CN(C)C)[C@H](C)CN([C@@H](C)CO)C(=O)c2cc(NC(=O)CCC(F)(F)F)ccc2O1,i,nt,nt,nt,nt,nt
